Values joined by “and” are separate entries in the source; they are usually repeats but may differ in a detail not shown here. Identical values can stand only once. Results filed as inconclusive are left out. Active and inactive are the calls of the source. Unless noted, the call rests on the fitted dose curve.

Assay [1] concerns the target Bile acid receptor (Homo sapiens) (UniProt Q96RI1). In words: qHTS assay for small molecule antagonists of farnesoid X receptor signaling (AID 588526). Further: on the % scale 0 is the no-effect control and ±100 the full control effect. The method in brief:
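Antagonist mode: titrated compounds tested against chenodeoxycholic acid stimulation (normalized to 50 uM CDCA and DMSO) in GeneBLAzer HEK293T cells for 16 h. Beta-lactamase read by CCF4 fluorescence; IC50 from Hill fits.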

Assay [2] addresses Glucocorticoid receptor (Homo sapiens) (UniProt P04150). The assay is described as follows: qHTS assay for small molecule agonists of glucocorticoid receptor signaling (AID 588532; active means well fitted curve in the direction sought with a large enough effect in the signal ratio, with a control signal flat; the % refers to the signal ratio;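 further: 100% = dexamethasone at 0.1 µM and 0% = DMSO only wells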). To be noted: HeLa MMTV-bla, beta-lactamase ratio, agonist, 18 h; stronger effect = higher value; percent of dexamethasone control, DMSO zero. The method in brief:
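HeLa GRE-bla reporter cells; 18 h compound exposure at 37 C; 2 h CCF4 loading at room temperature; fluorescence at 460 and 530 nm; EC50 by Hill equation.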
On the technique in general: qHTS replaces the single test concentration by a dilution series.

Assay [3] has the same target. The assay is described as follows: qHTS assay for small molecule antagonists of glucocorticoid receptor signaling (AID 588533; active means well fitted inhibition curve with a large enough effect in the signal ratio, with a control signal flat, not every such curve was filed as active; the % refers to the signal ratio; further: on the % scale 0 is the no-effect control and ±100 the full control effect). The method in brief: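 Antagonist-mode qHTS: compound titrations added to GRE-bla HeLa cells, then dexamethasone 2 nM final; 18 h, 37 C. CCF4 FRET fluorescence normalized to dexamethasone and DMSO; IC50 from Hill fit.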
A short description of assay [4]: qHTS assay for small molecule antagonists of peroxisome proliferator-activated receptor delta signaling (AID 588535; active means well fitted inhibition curve with a large enough effect in the signal ratio, with a control signal flat, not every such curve was filed as active; the % refers to the signal ratio;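 on max response: cells co-treated with a PPAR-delta agonist as stimulator during compound exposure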). Particulars: HEK293T PPARd-UAS-bla, beta-lactamase FRET ratio, 18 h; 460 nm channel. A digest of the protocol:
(§1)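 Cells were seeded at 4000 per well in assay medium containing 2% charcoal/dextran FBS and held 5 hrs at 37 C. Compounds were then added for 18 hrs. CCF4 substrate was applied for 2 hrs at room temperature before fluorescence reading.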

Assay [5] has as its target Peroxisome proliferator-activated receptor delta (Homo sapiens) (UniProt Q03181). The assay is described as above. A digest of the protocol:
as §1

Assay [6] addresses Peroxisome proliferator-activated receptor gamma (Homo sapiens) (UniProt P37231). In words: qHTS assay for small molecule agonists of peroxisome proliferator-activated receptor gamma signaling (AID 588536; active means well fitted curve in the direction sought with a large enough effect in the signal ratio, with a control signal flat, not every such curve was filed as active; the % refers to the signal ratio;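 further: 0% = DMSO basal wells and 100% = rosiglitazone at 2 µM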). A digest of the protocol: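 Test agents, titrated, stimulated HEK293 UAS-bla cells overnight (16 h, 37 C). Substrate CCF4 was then added for two hours at room temperature before fluorescence reading.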

Assay [7] shares this target. The assay is described as follows: qHTS assay for small molecule antagonists of peroxisome proliferator-activated receptor gamma signaling (AID 588537; active means well fitted inhibition curve with a large enough effect in the signal ratio, with a control signal flat, not every such curve was filed as active; the % refers to the signal ratio;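 further: reporter cells co-stimulated with 50 nM rosiglitazone agonist during compound treatment; % of control where 0% means no effect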). A digest of the protocol:
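Step one: plate 3000 HEK293 UAS-bla cells per well in medium with 1% stripped serum and hold 6-6.5 h at 37 C. Step two: add compound and 50 nM agonist for 16 h. Step three: CCF4 loading, fluorescence read.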

Assay [8] in a line: qHTS assay for small molecule agonists of retinoid X receptor alpha signaling (AID 588544).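 On activation: 0% = DMSO basal wells and 100% = reference agonist.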 To be noted: HEK293T RXRa-UAS-bla, beta-lactamase reporter, 18 h; 530 nm emission.
The target of assay [9] is Retinoic acid receptor RXR-alpha (Homo sapiens) (UniProt P19793). The assay is described as above.
The target of assay [10] is Thyroid hormone receptor beta (Homo sapiens) (UniProt P10828). The assay is described as follows: qHTS assay for small molecule agonists of thyroid hormone receptor beta signaling (AID 588545). A digest of the protocol:
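In this cell-based screen, titrated compounds act on HEK 293 cells held in medium with 2% charcoal/dextran FBS, NEAA and pyruvate for 18 hrs at 37 C. Responses are expressed relative to T3 (10 nM) as 100% and basal DMSO as 0%.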

Assay [11] can be described thus: qHTS assay for small molecule antagonists of retinoid X receptor alpha signaling (AID 588546; active means well fitted inhibition curve with a large enough effect in the signal ratio, with a control signal flat, not every such curve was filed as active; the % refers to the signal ratio;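 further: cells stimulated with 9-cis-retinoic acid as agonist; on the % scale 0 is the no-effect control and ±100 the full control effect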). To be noted: HEK293T RXRa-UAS-bla, beta-lactamase ratio, antagonist mode; measured here: W530 green channel, cytotoxicity proxy. A digest of the protocol: (§2)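 Beta-lactamase reporter inhibition, read as CCF4 fluorescence ratio (ex 405, em 460/530 nm) after 2 h at RT. HEK293T UAS-bla cells, 2500/well, were stimulated with 9-cis-RA at 500 or 100 nM final alongside test compound for 18 h at 37 C.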

The target of assay [12] is Retinoic acid receptor RXR-alpha (Homo sapiens) (UniProt P19793). Described as above. To be noted: HEK293T RXRa-UAS-bla, beta-lactamase ratio, antagonist mode. The method in brief: as §2
The target in assay [13] is Thyroid hormone receptor beta (Homo sapiens) (UniProt P10828). The assay is described as follows: qHTS assay for small molecule antagonists of thyroid hormone receptor beta signaling (AID 588547; active means well fitted inhibition curve with a large enough effect in the signal ratio, with a control signal flat, not every such curve was filed as active; the % refers to the signal ratio;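 further: cells stimulated with 0.4 nM T3 agonist during compound exposure; series mostly up to about 77 µM; on the % scale 0 is the no-effect control and ±100 the full control effect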). To be noted: TR-UAS-bla HEK293, beta-lactamase ratio, antagonist mode, 18 h. The method in brief: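 TR-UAS-bla GripTite HEK293 cells in 2% charcoal/dextran FBS medium; compounds 0.59 nM to 92 uM with T3 at 0.4nM final, 18 h at 37 C. Beta-lactamase read by CCF4 fluorescence (460/530 nm); Hill fits gave IC50 and efficacy.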

The target in assay [14] is Voltage-gated inwardly rectifying potassium channel KCNH2 (Homo sapiens) (UniProt Q12809). In words: qHTS Assay for Small Molecule Inhibitors of the Human hERG Channel Activity (AID 588834; active means well fitted inhibition curve with a large enough effect;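 further: top concentration of the series differs between compounds; on the % scale 0 is the no-effect control and ±100 the full control effect; lower thallium flux fluorescence means stronger hERG block; nearly all actives have a fitted effect of over 50% in size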). A digest of the protocol:
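U2OS cells transduced with hERG via BacMam (MOI ~100), plated 2000/well, loaded with FluxOR thallium dye, compound ~10 min, then stimulation buffer; fluorescence decrease read kinetically; AC50 from Hill fits.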

The nature of assay [15]: qHTS assay for small molecule agonists of the antioxidant response element (ARE) signaling pathway (AID 651741; active means well fitted activation curve with a large enough effect in the signal ratio; the % refers to the signal ratio; further: potency means the concentration at half of the fitted maximal effect; on activation: % of control where 0% means no effect). A digest of the protocol: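 HepG2 ARE-bla cells plated at 2,000 cells/well and incubated 5 h at 37 C/5% CO2 received 23 nL compound in DMSO. After 16 h at 37 C, LiveBLAzer B/G FRET substrate was applied for 2 h at room temperature and fluorescence read.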
Assay [16] is described as follows: qHTS assay for small molecule activators of the p53 signaling pathway (AID 651743; active means well fitted activation curve with a large enough effect in the signal ratio, not every such curve was filed as active; the % refers to the signal ratio; further: series mostly up to about 92 µM; % of control where 0% means no effect). Particulars: HCT-116 p53RE-bla, beta-lactamase FRET ratio, 16 h; stronger effect = higher value. A digest of the protocol: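 HCT-116 p53RE-bla, 4,000 cells/well; 5 h settle; cpd/DMSO 16 h, 37 C; LiveBLAzer B/G 2 h RT; fluorescence intensity.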
A short description of assay [17]: qHTS assay for small molecule activators of the nuclear factor-kappa B (NF-kB) signaling pathway (AID 651749; active means well fitted activation curve with a large enough effect in the signal ratio; the % refers to the signal ratio; further: series mostly up to about 77 µM; % of control where 0% means no effect). Particulars: NF-kB-bla ME-180 cells, beta-lactamase FRET ratio, 16 h; stronger effect = higher value. The method in brief: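 Incubation lasted 16 hr at 37C in 5% CO2 after 23 nL compound addition to ME-180 NF-kB-bla cells. Activation appears as beta-lactamase-mediated FRET loss.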

The target in assay [18] is Vitamin D3 receptor (Homo sapiens) (UniProt P11473). The assay is described as follows: qHTS assay for small molecule antagonists of vitamin D receptor signaling (AID 588541). The method in brief:
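VDR-UAS-bla HEK293T cells in 2% charcoal-stripped FBS were stimulated with 1-alpha,25-dihydroxyvitamin D3 (3 nM final) plus compound for 16 h at 37 C. The beta-lactamase CCF4 readout was normalized to 50 nM agonist and DMSO, and Hill fits gave IC50.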

For assay [19] the target is unchanged. The assay is described as follows: qHTS assay for small molecule agonists of vitamin D receptor signaling (AID 588543).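 Further: 0% = DMSO basal and 100% = reference agonist control.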 A digest of the protocol:
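GeneBLAzer VDR-UAS-bla HEK293T cells in 2% charcoal-stripped FBS medium were dosed with compound titrations for 16 h at 37 °C; CCF4 β-lactamase readout (405 nm ex, 460/530 nm em). EC50 and efficacy from Hill fits, normalized to 50 nM calcitriol (100%) and DMSO (0%).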

Chain of Peroxisome proliferator-activated receptor delta (Homo sapiens) (Q03181 whole entry, looked up): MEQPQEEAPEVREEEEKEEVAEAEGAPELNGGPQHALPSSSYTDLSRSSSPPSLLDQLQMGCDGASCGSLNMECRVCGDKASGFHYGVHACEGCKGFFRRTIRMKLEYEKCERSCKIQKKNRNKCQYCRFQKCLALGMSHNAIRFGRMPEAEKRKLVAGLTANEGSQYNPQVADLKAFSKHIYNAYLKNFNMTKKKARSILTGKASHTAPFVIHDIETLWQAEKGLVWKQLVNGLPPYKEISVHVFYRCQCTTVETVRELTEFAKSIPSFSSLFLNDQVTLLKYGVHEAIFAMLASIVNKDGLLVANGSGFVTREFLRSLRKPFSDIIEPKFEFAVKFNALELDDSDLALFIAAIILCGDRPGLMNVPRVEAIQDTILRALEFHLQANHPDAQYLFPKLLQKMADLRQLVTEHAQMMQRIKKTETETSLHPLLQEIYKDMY
Chain of Thyroid hormone receptor beta (Homo sapiens) (P10828 whole entry, looked up): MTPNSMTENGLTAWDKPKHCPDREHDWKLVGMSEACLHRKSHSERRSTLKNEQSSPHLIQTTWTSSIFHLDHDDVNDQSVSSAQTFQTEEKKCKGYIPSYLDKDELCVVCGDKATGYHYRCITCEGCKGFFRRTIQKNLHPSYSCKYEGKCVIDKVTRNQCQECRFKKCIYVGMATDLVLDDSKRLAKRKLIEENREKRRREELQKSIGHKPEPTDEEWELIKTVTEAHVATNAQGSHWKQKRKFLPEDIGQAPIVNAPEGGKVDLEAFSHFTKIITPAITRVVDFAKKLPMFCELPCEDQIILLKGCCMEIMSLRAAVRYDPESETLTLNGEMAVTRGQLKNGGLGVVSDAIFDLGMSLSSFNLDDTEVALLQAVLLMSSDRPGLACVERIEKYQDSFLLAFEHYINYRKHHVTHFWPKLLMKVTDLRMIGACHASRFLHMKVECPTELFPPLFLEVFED
Chain of Vitamin D3 receptor (Homo sapiens) (P11473 whole entry, looked up): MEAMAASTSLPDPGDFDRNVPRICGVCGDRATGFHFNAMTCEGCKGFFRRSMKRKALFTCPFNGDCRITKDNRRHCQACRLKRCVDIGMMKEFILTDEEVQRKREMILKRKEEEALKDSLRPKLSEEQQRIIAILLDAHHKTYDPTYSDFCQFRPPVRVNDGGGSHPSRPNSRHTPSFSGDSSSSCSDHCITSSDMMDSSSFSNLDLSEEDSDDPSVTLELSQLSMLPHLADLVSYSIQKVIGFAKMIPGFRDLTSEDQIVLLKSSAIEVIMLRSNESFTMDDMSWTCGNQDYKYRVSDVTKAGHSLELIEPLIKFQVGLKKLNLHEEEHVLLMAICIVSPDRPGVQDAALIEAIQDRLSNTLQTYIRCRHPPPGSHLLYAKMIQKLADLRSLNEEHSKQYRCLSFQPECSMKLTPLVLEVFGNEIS
Chain of Bile acid receptor (Homo sapiens) (Q96RI1 whole entry, looked up): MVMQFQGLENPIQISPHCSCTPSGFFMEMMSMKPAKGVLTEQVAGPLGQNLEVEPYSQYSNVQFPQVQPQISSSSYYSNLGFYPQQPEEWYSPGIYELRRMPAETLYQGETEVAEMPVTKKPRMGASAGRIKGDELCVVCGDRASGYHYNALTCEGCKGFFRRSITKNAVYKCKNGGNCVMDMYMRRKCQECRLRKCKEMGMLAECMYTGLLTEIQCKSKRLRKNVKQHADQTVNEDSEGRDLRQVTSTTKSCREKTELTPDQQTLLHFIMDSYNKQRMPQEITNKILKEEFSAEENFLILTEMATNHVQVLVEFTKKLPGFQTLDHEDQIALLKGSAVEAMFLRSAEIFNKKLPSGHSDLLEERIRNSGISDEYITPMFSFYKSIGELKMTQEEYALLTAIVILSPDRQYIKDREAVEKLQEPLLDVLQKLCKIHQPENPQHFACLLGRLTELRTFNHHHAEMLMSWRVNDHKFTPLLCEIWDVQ
Chain of Voltage-gated inwardly rectifying potassium channel KCNH2 (Homo sapiens) (Q12809 whole entry, looked up): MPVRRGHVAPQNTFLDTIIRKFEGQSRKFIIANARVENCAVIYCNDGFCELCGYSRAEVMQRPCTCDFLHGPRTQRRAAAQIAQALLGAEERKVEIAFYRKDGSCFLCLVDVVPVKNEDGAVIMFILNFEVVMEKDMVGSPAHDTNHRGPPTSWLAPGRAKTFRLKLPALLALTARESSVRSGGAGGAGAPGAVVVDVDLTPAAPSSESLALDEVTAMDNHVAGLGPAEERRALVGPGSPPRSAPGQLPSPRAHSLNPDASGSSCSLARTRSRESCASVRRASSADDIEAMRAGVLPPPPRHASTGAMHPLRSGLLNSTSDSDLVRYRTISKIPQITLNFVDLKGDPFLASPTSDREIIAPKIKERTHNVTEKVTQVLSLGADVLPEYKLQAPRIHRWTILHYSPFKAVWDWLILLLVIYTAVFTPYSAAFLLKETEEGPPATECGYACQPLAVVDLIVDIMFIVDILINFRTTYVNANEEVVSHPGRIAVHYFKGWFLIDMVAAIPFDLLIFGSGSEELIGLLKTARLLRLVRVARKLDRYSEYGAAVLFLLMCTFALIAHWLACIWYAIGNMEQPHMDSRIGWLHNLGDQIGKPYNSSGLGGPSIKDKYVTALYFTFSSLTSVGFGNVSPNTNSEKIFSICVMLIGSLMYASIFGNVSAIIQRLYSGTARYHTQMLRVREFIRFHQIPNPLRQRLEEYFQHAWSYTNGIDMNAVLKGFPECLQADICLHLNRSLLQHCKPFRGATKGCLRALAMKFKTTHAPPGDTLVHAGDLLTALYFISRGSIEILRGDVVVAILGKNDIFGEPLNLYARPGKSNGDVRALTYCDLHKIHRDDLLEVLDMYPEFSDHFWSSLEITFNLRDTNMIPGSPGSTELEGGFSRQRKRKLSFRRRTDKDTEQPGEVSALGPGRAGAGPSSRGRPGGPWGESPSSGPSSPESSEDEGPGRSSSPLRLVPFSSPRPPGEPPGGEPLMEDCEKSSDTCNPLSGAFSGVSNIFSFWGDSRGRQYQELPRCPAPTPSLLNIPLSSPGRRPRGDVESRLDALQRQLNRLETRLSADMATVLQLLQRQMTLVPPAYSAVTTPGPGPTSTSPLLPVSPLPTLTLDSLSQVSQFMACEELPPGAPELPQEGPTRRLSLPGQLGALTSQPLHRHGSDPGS
Chain of Peroxisome proliferator-activated receptor gamma (Homo sapiens) (P37231 whole entry, looked up): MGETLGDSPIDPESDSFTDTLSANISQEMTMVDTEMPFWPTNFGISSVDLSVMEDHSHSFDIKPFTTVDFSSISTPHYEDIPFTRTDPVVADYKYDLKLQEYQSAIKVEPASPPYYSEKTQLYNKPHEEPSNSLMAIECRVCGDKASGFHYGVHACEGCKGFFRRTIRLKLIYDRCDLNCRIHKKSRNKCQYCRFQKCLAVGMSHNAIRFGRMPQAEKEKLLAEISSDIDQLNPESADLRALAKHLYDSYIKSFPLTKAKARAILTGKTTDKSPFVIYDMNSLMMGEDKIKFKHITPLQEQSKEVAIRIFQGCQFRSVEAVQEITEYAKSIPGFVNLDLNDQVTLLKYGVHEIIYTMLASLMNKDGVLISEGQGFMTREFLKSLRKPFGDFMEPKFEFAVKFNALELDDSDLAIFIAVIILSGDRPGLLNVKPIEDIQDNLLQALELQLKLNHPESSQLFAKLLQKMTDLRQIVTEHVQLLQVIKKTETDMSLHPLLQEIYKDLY
Chain of Retinoic acid receptor RXR-alpha (Homo sapiens) (P19793 whole entry, looked up): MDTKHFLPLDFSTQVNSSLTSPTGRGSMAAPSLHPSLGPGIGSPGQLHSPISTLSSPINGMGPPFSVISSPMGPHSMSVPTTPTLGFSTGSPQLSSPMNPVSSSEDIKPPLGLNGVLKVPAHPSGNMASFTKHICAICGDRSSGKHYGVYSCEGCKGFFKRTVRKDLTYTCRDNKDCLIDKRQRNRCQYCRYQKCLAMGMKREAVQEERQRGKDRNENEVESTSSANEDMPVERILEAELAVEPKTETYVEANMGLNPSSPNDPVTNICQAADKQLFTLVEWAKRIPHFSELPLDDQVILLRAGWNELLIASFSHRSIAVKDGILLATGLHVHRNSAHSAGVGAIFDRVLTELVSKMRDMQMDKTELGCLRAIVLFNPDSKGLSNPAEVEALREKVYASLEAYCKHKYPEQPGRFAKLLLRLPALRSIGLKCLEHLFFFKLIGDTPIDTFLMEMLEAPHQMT
Chain of Glucocorticoid receptor (Homo sapiens) (P04150 whole entry, looked up): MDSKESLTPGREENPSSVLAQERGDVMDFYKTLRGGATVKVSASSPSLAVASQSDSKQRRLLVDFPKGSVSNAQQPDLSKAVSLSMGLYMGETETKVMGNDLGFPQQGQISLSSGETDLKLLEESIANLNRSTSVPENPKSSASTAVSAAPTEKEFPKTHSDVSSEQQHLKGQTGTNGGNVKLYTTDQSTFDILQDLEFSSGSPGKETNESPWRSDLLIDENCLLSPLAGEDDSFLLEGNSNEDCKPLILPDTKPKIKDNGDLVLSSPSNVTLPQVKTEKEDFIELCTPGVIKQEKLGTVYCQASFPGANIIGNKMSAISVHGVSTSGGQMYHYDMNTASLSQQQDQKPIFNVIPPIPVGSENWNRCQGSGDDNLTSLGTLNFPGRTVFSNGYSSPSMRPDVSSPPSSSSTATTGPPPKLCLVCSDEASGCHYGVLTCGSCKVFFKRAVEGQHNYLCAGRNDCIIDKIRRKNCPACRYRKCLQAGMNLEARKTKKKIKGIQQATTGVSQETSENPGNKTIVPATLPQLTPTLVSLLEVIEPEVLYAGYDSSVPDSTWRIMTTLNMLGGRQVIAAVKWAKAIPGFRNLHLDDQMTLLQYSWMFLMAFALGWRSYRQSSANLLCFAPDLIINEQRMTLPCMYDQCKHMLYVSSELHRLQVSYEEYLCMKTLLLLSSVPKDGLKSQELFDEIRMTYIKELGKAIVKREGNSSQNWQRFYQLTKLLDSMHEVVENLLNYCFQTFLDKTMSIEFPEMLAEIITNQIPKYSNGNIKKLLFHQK

On to `NC(=S)NNC(N)=S`, for which the compound was called inactive in assay [1], in [3], in [6], in assay [7], in [9] and in assay [10]. Further, the activation was -4.1% (inactive) and -4.08% (inactive) in assay [2]; 1.05% (inactive) and -1.18% (inactive) in assay [16]; -0.0609% (inactive) and -1.04% (inactive) in assay [17]. Moreover, the max response is -7.61% and 32% in [4]; -14.7% and -3.73% in [8]; -7.09% in [11]; -19.9% (inactive) in assay [12]. Besides, the Potency entry in assay [5], in [14] and in [15] was “inactive” in each case. In assay [13], the activity change % (negative = inhibition) is -0.459% (inactive) and 12.6% (inactive).
As to `N#CC1(O)CCCCC1`, the outcome in assay [1], in assay [3], in [6], in [18], in [19] and in [9] was inactive. Besides, the compound was classed as inactive in assay [10]. For the same compound, the activation in [2] is 0.0169% (inactive); in [16], 0.526% (inactive); in [17], -2.59% (inactive). Besides, the max response in [4] was 12%; in assay [8], 4.69%; in assay [11] it was -4.06%; in assay [12], 2.71% (inactive). In addition, the Potency entry in assay [5], in [14] and in assay [15] was “inactive” each time. For the same compound, in assay [13], the activity change % (negative = inhibition) is -16% (inactive).
With `C/C=C1\CC2C=CC1C2` (centres undefined), the compound was classed as inactive in assay [1], in assay [3], in assay [7], in [18] and in assay [9]. Moreover, the values for the activation in [2], in assay [16] and in [17] were 1.02% (inactive), 0.178% (inactive) and -0.076% (inactive), respectively. Moreover, the max response was -0.443% in [4], -9.1% in [8], -2.6% in assay [11] and 6.71% (inactive) in assay [12]. Further, the Potency result in assay [5], in [14] and in [15] was “inactive” throughout. Also, in assay [13], the activity change % (negative = inhibition) is 2.19% (inactive).
Turning to `CCCCC(CC)COC(=O)CCCCC(=O)OCC(CC)CCCC` (centres undefined), the call in [1], in assay [3], in assay [6], in [18], in [19] and in assay [9] was inactive. The compound was called inactive in [10]. Further, the activation is 0.342% (inactive) and 3.17% (inactive) in assay [2]; -0.514% (inactive) and -0.3% (inactive) in assay [16]; 0.278% (inactive) and -0.188% (inactive) in [17]. Also, the max response in [4] is -4.31% and 35.2%; in [8], -13% and -12.5%; in assay [11] it was -3.16% and -14.9%. For the same compound, the Potency result in assay [5], in assay [14] and in [15] was “inactive” throughout.
On to `Nc1cccc2c(=O)[nH][nH]c(=O)c12`, for which the result in assay [1], in assay [3], in [6], in assay [7] and in [9] was inactive. Besides, the figures for the activation in assay [2], in [16] and in assay [17] were 0.411% (inactive), -2.14% (inactive) and 0.176% (inactive), respectively. The max response in [4] is -7.57%; in assay [8], -4.82%; in assay [11], -2.09%; in assay [12], 12.7% (inactive). Also, the Potency result in [5] and in assay [14] was “inactive” in each case. Also, the activity change % (negative = inhibition) in assay [13] is -3.76% (inactive).
Regarding `CCCCCCCN`, the result in assay [1], in assay [3], in assay [6], in assay [7], in [9] and in assay [10] was inactive. For the same compound, the values for the activation in assay [2] and in assay [16] were 4.22% (inactive) and -0.0412% (inactive), respectively. Further, the max response is 31.2% in assay [4], -16.2% in [8], 3.38% in assay [11] and -5.49% (inactive) in assay [12]. For the same compound, the Potency result in assay [5] and in assay [14] was “inactive” throughout. Further, the activity change % (negative = inhibition) in [13] was 3.05% (inactive).
Regarding `CCCCC/C=C/C=C/C=O`, the result in assay [1], in assay [3], in [6], in [19], in [9] and in [10] was inactive. Further, the activation in assay [2] is -3.04% (inactive) and 0.369% (inactive); in [16], -11.3% (inactive); in assay [17], -1.4% (inactive) and -2.02% (inactive). Also, the max response is 16.5% in [4]; -6.95% and 20% in assay [8]; -1.35% and -13.3% in [11]; 1.5% (inactive) and -3.35% (inactive) in assay [12]. In addition, the Potency entry in assay [5] and in assay [14] was “inactive” throughout. In assay [13], the activity change % (negative = inhibition) is 6.77% (inactive) and -0.205% (inactive). Moreover, in assay [15], the Potency is 48.6 µM (active).

These data come from PubChem BioAssay (NCATS).
